{"source": "PubChem BioAssay (NCI)", "note": "Compounds without any hit were thinned out: in the full panel of roughly 83,000, 20% have a hit.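 Each cell line was grown in a 96-well plate and treated with one concentration of compound for 48 hours. Values below 10 were considered active.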 Unmarked numbers belong to inactive results. Active and inactive are the calls of the source."}
{"test_system": "HL-60(TB) leukemia", "test": "NCI-60 one-dose screen, 48 h (100 = growth as untreated, 0 = no growth, -100 = all killed)", "conditions": "10 µM unless noted"}
{"smiles": "Cc1ccc(C(=O)NCCNc2nccc(-c3c(-c4cccc(F)c4)nc4sccn34)n2)cc1", "growth": "95.5%"}
{"smiles": "Cn1ccc(=O)nc1", "growth": "105%"}
{"smiles": "[2H]C([2H])([2H])Oc1ccc(F)cc1/C=C/C(=O)/C=C(O)/C=C/c1cc(F)ccc1OC([2H])([2H])[2H]", "growth": "77.3%"}
{"smiles": "CC(C)n1c(NCCc2ccc(O)c(O)c2)nc2c1c(=O)n(C)c(=O)n2C", "growth": "99.3%"}
{"smiles": "O=C(Nc1ccccc1O)c1ccc(Oc2cccc(C(=O)Nc3ccccc3O)c2)cc1", "growth": "-40.4% (active)"}
{"smiles": "Oc1ccc(-c2nc3ccc4[nH]ncc4c3c3c2CCCC3)c2cccnc12", "growth": "-8.83% (active)"}
{"smiles": "CC1(C)C(=O)/C(=C\\c2ccco2)C[C@]2(C)[C@H]3CC[C@@H]4[C@@H](C(=O)/C=C/c5ccco5)CC[C@@]4(C)[C@]3(C)CC[C@@H]12", "growth": "81.6%"}
{"smiles": "Cc1cc(C(=C2C=CC(=Nc3ccccc3)C=C2)c2ccc(Nc3ccccc3)cc2)ccc1N", "growth": "5.66% (active)"}
{"smiles": "Nc1nc(N)c2c(n1)NC(c1ccc(F)cc1)C1CCc3ccccc3C1=N2", "note": "(stereo not given)", "growth": "16.5%"}
{"smiles": "Cc1ncc(C(=O)Nc2ccc(CN3CCN(C)CC3)c(C(F)(F)F)c2)cc1C#Cc1cncc2ncccc12", "growth": "41.7%"}
{"smiles": "O=c1oc2ccc(Br)cc2c(=O)n1-c1ccc(Br)cc1F", "growth": "-39.1% (active)"}
{"smiles": "O=C(/C(=C/c1ccccc1)CBr)c1ccccc1", "growth": "9.09% (active)"}
{"smiles": "Cc1cccc(NC(=O)[C@@H]2c3ccccc3C(=O)N(c3ccc(Cl)cc3)[C@H]2c2ccc(Cl)cc2)n1", "growth": "36.2%"}
{"smiles": "C#CCOC(=O)Nc1ccccc1", "growth": "99.7%"}
{"smiles": "CN(C)C(=O)c1cc2cnc(Nc3ccc(-c4csc5c(=O)cc(N6CCNCC6)oc45)cc3)nc2n1C1CCCC1", "growth": "-21% (active)"}
{"smiles": "CC(=O)OCCO", "growth": "105%"}
{"smiles": "COc1ncnc2c(-c3ccccc3)cn(COCc3ccccc3)c12", "growth": "53.1%"}
{"smiles": "Cc1ccc(C(=NN=C(N)N)c2ccc(C)cc2)cc1", "growth": "-28% (active)"}
{"smiles": "CCCCCCCC/C=C\\CCCCCCCCOc1ccccc1CC(=O)NCC[N+]1(C)CCCCC1", "growth": "-19.6% (active)"}
{"smiles": "COc1ccc(C(=O)COc2cccc(/C=C3\\Oc4ccc5ccccc5c4C3=O)c2)cc1", "growth": "90.7%"}
{"smiles": "O=C1NC(=S)S/C1=C\\N1N=C(c2ccc(Cl)cc2)CC1c1ccc(F)cc1", "note": "(stereo not given)", "growth": "99.5%"}
{"smiles": "CC1(C)NCCC[C@]2(C)[C@H]3CC=C4[C@@H]5C[C@@](C)(CO)CC[C@]5(C)CC[C@@]4(C)[C@]3(C)CC[C@@H]12", "growth": "66.3%"}
{"smiles": "CC1(C)N=C(N)N=C(N)N1c1cccc(CCCCOc2ccccc2)c1", "growth": "13.6%"}
{"smiles": "N=C(N)c1ccc(-c2ccc(-c3ccccc3)s2)cc1", "growth": "-34.2% (active)"}
{"smiles": "O=C(CCCCC(=O)Oc1c(Cl)cc(Cl)cc1[N+](=O)[O-])Oc1c(Cl)cc(Cl)cc1[N+](=O)[O-]", "growth": "81.9%"}
{"smiles": "CCN(CC)CCSCCCNc1c(C)cnc2cc(Cl)ccc12", "growth": "69.1%"}
{"smiles": "CCOC(=O)c1cn2ncnc(Oc3ccc(NC(=O)NC4CC4)c(F)c3)c2c1C", "growth": "70.9%"}
{"smiles": "N=C(N)c1ccc(-c2ccc(-c3ccc(-c4cccs4)s3)s2)cc1", "growth": "100%"}
{"smiles": "CC1(C)NCCC[C@]2(C)[C@H]3CC(=O)[C@H]4[C@@H]5C[C@](C)(CO)CC[C@]5(C)CC[C@@]4(C)[C@]3(C)CC[C@@H]12", "growth": "102%"}
{"smiles": "c1ccc(CCNc2ncnc3[nH]ncc23)cc1", "growth": "79.6%"}
{"smiles": "C[C@H]1C=C(C[C@@H](O)CCCCCCCCCC[C@@H](O)[C@H]2CCC(=O)O2)C(=O)O1", "growth": "102%"}
{"smiles": "CC(C)(C)OC(=O)N1C=C/C(=C\\Cn2cc(-c3ccccc3)nn2)CC1", "growth": "75.7%"}
{"smiles": "O=S(=O)(O)c1ccc(N=NSc2ccc3ccccc3c2)cc1", "growth": "98.8%"}
{"smiles": "CC1NC(C)c2ccc3ccccc3c2O1", "note": "(stereo not given)", "growth": "99.4%"}
{"smiles": "O=C(O/C(=C/c1ccccc1)C(F)(F)F)c1ccccc1", "growth": "32.3%"}
{"smiles": "O=C(Nc1ccc(Cl)cc1)Oc1c(Cl)c(Cl)c(Cl)c(Cl)c1Cl", "growth": "98.5%"}
{"smiles": "COc1cc(-c2nn(-c3cccc(NC(=O)Nc4cccc(C(F)(F)F)c4)c3)cc2-c2ccncc2)ccc1Cl", "growth": "-18.7% (active)"}
{"smiles": "COc1ccc(-c2cc(-c3ccccc3)nc(SCCCCCC(=O)NO)n2)cc1", "growth": "-26.2% (active)"}
{"smiles": "C=C1C(=O)O[C@H]2[C@H]1CC/C(COC(=O)NCCCCCCCCNC(=O)OC/C1=C/CC[C@@]3(C)O[C@H]3[C@H]3OC(=O)C(=C)[C@@H]3CC1)=C\\CC[C@@]1(C)O[C@@H]21", "growth": "-50.2% (active)"}
{"smiles": "O=C(Nc1ccc(-n2cc(-c3ccncc3)c(-c3ccc(Cl)c(O)c3)n2)cc1)c1ccc(Cl)c(C(F)(F)F)c1", "growth": "-29.1% (active)"}
